In publication PMC7819943, “Rice protein-binding microarrays: a tool to detect cis-acting elements near promoter regions in rice”:
In all, about 68,000 sequences were measured (“fluorescence intensity (a.u.)”: median about 9,100, highest 2% from about 16,000 on). The sample holds the highest values, similar sequences and a random draw of the others, so the mix is not that of the screen.

These sequences were tested against OsWRKY34 (Oryza sativa, UniProt Q0JBA9 1-250) (assay: protein-binding microarray (RPBM); PBS, 2% BSA, 51.3 ng/ul salmon testes DNA, 50 uM zinc acetate, 200 nM TF, 25 C, 1 h; high values mean tight binding). Conditions: protein: recombinant; tags: N-terminal polyhistidine and DsRed monomer fusion (pET32a); label: CyDye5-dUTP incorporated in the synthesized complementary strand; 3' TTTTT single-stranded linker to array surface; dsDNA, one strand shown.
Chain of OsWRKY34 (Q0JBA9 entry or part of it): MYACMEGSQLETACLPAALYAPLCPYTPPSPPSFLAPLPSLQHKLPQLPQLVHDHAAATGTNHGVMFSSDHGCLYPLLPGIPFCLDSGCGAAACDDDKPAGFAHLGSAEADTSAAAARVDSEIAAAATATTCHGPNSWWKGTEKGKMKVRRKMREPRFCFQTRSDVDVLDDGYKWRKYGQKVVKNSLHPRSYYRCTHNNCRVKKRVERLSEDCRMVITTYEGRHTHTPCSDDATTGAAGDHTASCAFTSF
Summary of the method: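 The binding signal is fluorescence intensity per array feature (arbitrary units). Readings came from an Axon 4000B scanner after a washed, 2% BSA-blocked, double-stranded custom Agilent array had been incubated for 1 h at 25 °C with 200 nM protein and 50 µM zinc acetate. The protein was a Ni–NTA-purified transcription factor fused N-terminally to polyhistidine and DsRed, expressed in E. coli BL21-CodonPlus.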

Compared with “CGTTCATTCCGCATCCAATGGCAGCACTGGTTCCTAGCTTCGGAGTCACCTAGTGCAG”, “TTATACCACCGGATGCTGACACCATTCATCCGCTCTTCCTCGGAGTCACCTAGTGCAG” is higher in binding signal: 8110 fluorescence intensity (a.u.) for the first, 10700 fluorescence intensity (a.u.) for the second.

First: CTGTATGGCCACCGTCGCAGCTCGTCCTACACGTTTCTCACGGAGTCACCTAGTGCAG
Second: TGCTAAACCTGTGGTGTTAAATCTGGCTGGTTGCCTGTCTCGGAGTCACCTAGTGCAG
The binding signal of the first is higher: 10600 fluorescence intensity (a.u.) for the first, 9280 fluorescence intensity (a.u.) for the second.

First: TAACAGTTGACACAGGGAGCGGAGGGGCAGCTTGGTCATTCGGAGTCACCTAGTGCAG
Second: CCTTAACACTTAATCCATGTGATGCATCTGTCATGCAACTCGGAGTCACCTAGTGCAG
The binding signal of the first is higher: 8420 fluorescence intensity (a.u.) for the first, 8250 fluorescence intensity (a.u.) for the second.

First: TCCCCGCGGGCATGCCCGTTGCTGCGGGCGCAGCTCAATTCGGAGTCACCTAGTGCAG
Second: GTGCTGGAGGGAGGGAACGGGGAACGTGGCAACTGACACGCGGAGTCACCTAGTGCAG
The binding signal of the first is lower: 8280 fluorescence intensity (a.u.) for the first, 9030 fluorescence intensity (a.u.) for the second.

First: GCGCAAACGCTCGAATTTTTGGTTTTGATCCATATGCATACGGAGTCACCTAGTGCAG
Second: TGTAGTCCCGCGTCGCACGGCATCCGGCCGGCCTCTCCTACGGAGTCACCTAGTGCAG
The binding signal of the first is lower: 8580 fluorescence intensity (a.u.) for the first, 8760 fluorescence intensity (a.u.) for the second.

Compared with “GGGATGGGGAAGGTCAGAGCCAATATGATCTGGTAACTCTCGGAGTCACCTAGTGCAG”, “CAAAGGTTCTAATGTTTGACCTCATTCTTATCTAAAACGACGGAGTCACCTAGTGCAG” is lower in binding signal: 9510 fluorescence intensity (a.u.) for the first, 9440 fluorescence intensity (a.u.) for the second.

Going from “GCGTCGCCTGCCGCCTCCGCTTCCGCTCCACTCCGCTTCGCGGAGTCACCTAGTGCAG” to “GTTCCAGCTTCATGCATGCACACACACAGTAGCTCGTGCTCGGAGTCACCTAGTGCAG”, the binding signal rises from 12000 fluorescence intensity (a.u.) to 29300 fluorescence intensity (a.u.).

Compared with “AACCCTAGCTCTTCACAGCTTCCATGGCTCTTCTCTCTCTCGGAGTCACCTAGTGCAG”, “CTGAACTCTCTCTCGCTCTCCGGCTCTCTGTATTCCTTCACGGAGTCACCTAGTGCAG” is higher in binding signal: 12500 fluorescence intensity (a.u.) for the first, 19800 fluorescence intensity (a.u.) for the second.

Going from “TCTCCTCTTCTTTTTCTTCCTTCCTTTTACTCGCTCGCTCCGGAGTCACCTAGTGCAG” to “ACCTCGTACCTCGCCGCTGTTCCGTTCCGTGCTCTGTGTCCGGAGTCACCTAGTGCAG”, the binding signal rises from 9930 fluorescence intensity (a.u.) to 18700 fluorescence intensity (a.u.).

First: CAATCTCTCTCTCTCTCTCTCTCGCTGCTGCTGCTCCTTCCGGAGTCACCTAGTGCAG
Second: CCCGCTCGCTCTCGTGCTGTCCGCCGACCTCAGCTCGCTCCGGAGTCACCTAGTGCAG
The binding signal of the first is lower: 9770 fluorescence intensity (a.u.) for the first, 10000 fluorescence intensity (a.u.) for the second.

Going from “GTAGTCATTCACGTGTTCCTCTTCTCCAGTACTAGTAGCTCGGAGTCACCTAGTGCAG” to “CTCTCTGTGTCTCCGCCGCCGCCGCCTCCGCCGCTCGCCGCGGAGTCACCTAGTGCAG”, the binding signal falls from 9710 fluorescence intensity (a.u.) to 8060 fluorescence intensity (a.u.).

Going from “AACCATAAAACATGTGATTCTTTTTTTTAACCAAAACTTACGGAGTCACCTAGTGCAG” to “ACCACTTAATCTTTATCTTTGTTAGATTCATTACTACTATCGGAGTCACCTAGTGCAG”, the binding signal rises from 8130 fluorescence intensity (a.u.) to 8310 fluorescence intensity (a.u.).

Going from “TATAGGTATTCACTACCTTATCATTTATTCATACCTTGTTCGGAGTCACCTAGTGCAG” to “GGCTCCAAATCATCTGCCTTCATTGTCAGGCTTCAGTAATCGGAGTCACCTAGTGCAG”, the binding signal rises from 8060 fluorescence intensity (a.u.) to 10400 fluorescence intensity (a.u.).

Going from “AGATTCGTGTAGACCCATTGTCTGGCAGCGGCGATCGTCCCGGAGTCACCTAGTGCAG” to “TCACCCACCTGTTGACTACCATCACCACTCCTCGTCTGGACGGAGTCACCTAGTGCAG”, the binding signal rises from 8040 fluorescence intensity (a.u.) to 8590 fluorescence intensity (a.u.).

Compared with “GCCACTCCTGACGTCAGCGTTGACTCGGTCAAACCCATCGCGGAGTCACCTAGTGCAG”, “AGTTGATCGCGGTCAAATCGTCACGTTAGTTGAACCCGGTCGGAGTCACCTAGTGCAG” is lower in binding signal: 19300 fluorescence intensity (a.u.) for the first, 8260 fluorescence intensity (a.u.) for the second.

First: ATACACACTTCAGTCACTCGGTAGGCCACTCCGTACGGCACGGAGTCACCTAGTGCAG
Second: CAAAATGTTTGACATCGTTGACTTTTTAGCACATGTTTGACGGAGTCACCTAGTGCAG
The binding signal of the first is lower: 8510 fluorescence intensity (a.u.) for the first, 15300 fluorescence intensity (a.u.) for the second.

First: TTTCGAAATGTTTGACACTGTTGACTTTTTAGCACATGTTCGGAGTCACCTAGTGCAG
Second: CCGTTTCGAAATGTTTACACCGTTGACTTTTTAGCACATGCGGAGTCACCTAGTGCAG
The binding signal of the first is lower: 14200 fluorescence intensity (a.u.) for the first, 30100 fluorescence intensity (a.u.) for the second.

Compared with “TCGAAATGTTTGACACCGTTGACTTTTTAGCACATGTTTACGGAGTCACCTAGTGCAG”, “CGAAATGTTTGACGTCGTTGACTTTTTAGCACATGTTTAACGGAGTCACCTAGTGCAG” is higher in binding signal: 19000 fluorescence intensity (a.u.) for the first, 22800 fluorescence intensity (a.u.) for the second.

Compared with “TTCGAAATATTTGACACCGTTGACTTTTTAGCACATGTTTCGGAGTCACCTAGTGCAG”, “GAATTAAACTTTGCATGGTTTCTGTTTGGTCAAACTTCTCCGGAGTCACCTAGTGCAG” is lower in binding signal: 30000 fluorescence intensity (a.u.) for the first, 9130 fluorescence intensity (a.u.) for the second.

First: AGGTACGCACGCGCGGTGGAGGAGGAGGAGGAGGAGGAGGCGGAGTCACCTAGTGCAG
Second: TGAATGCACCATGTCTTTTGCTCCGTCCGTCATAAAAAAACGGAGTCACCTAGTGCAG
The binding signal of the first is higher: 10900 fluorescence intensity (a.u.) for the first, 8950 fluorescence intensity (a.u.) for the second.

Going from “TGCCAAAGCTCTATCCATTTTGCCTCTACTCAATCGTCCACGGAGTCACCTAGTGCAG” to “TCTAGATTTATCCCCATTTTTGGCTGGGCCTTCTATTTAACGGAGTCACCTAGTGCAG”, the binding signal falls from 10200 fluorescence intensity (a.u.) to 8720 fluorescence intensity (a.u.).

First: AACCCATTACATAGCTGCAAGAAACCCAATCTTTCTTTACCGGAGTCACCTAGTGCAG
Second: CCTACCCCTACCGCTCCTGCCTGCTTCGCCCGCCGCCGCCCGGAGTCACCTAGTGCAG
The binding signal of the first is higher: 8420 fluorescence intensity (a.u.) for the first, 8340 fluorescence intensity (a.u.) for the second.

Going from “CTCTATACCATACGCCATCTCCATCATCTCTCGATCCATCCGGAGTCACCTAGTGCAG” to “AGTCTGAGCCACCTTTCATTACCCATCCAAGATTCGGTTTCGGAGTCACCTAGTGCAG”, the binding signal falls from 11300 fluorescence intensity (a.u.) to 8900 fluorescence intensity (a.u.).

First: AGTAGTCCTTCAAGCTCCAATCATATACCCCTGATACTAACGGAGTCACCTAGTGCAG
Second: AGGAAATGTCTCATCAAATACTAGATTGGTTTTTTTTTACCGGAGTCACCTAGTGCAG
The binding signal of the first is lower: 8300 fluorescence intensity (a.u.) for the first, 8960 fluorescence intensity (a.u.) for the second.

First: CGATTTCGACCAATCTAGCCGCTATGTGCACTCCTTTTCCCGGAGTCACCTAGTGCAG
Second: TGGTCTTGCTGGTTGCTGCGTATTTGGCTGTATTGGTTATCGGAGTCACCTAGTGCAG
The binding signal of the first is higher: 12100 fluorescence intensity (a.u.) for the first, 8380 fluorescence intensity (a.u.) for the second.

First: ATTATACGTTAATGGCTTTCTCGTTTTGTATACGCTGATTCGGAGTCACCTAGTGCAG
Second: TCGAAATATTTGACACCGTTGACTTTTTAGCACATGTTTGCGGAGTCACCTAGTGCAG
The binding signal of the first is lower: 9600 fluorescence intensity (a.u.) for the first, 35300 fluorescence intensity (a.u.) for the second.

Going from “ATTTGATACTTCTCTCGCCTTTCTTTATTATTCTCCCGCTCGGAGTCACCTAGTGCAG” to “GAGTGCCTATTCAATTGCCTTTTGTTTGTCAACGTTTCTCCGGAGTCACCTAGTGCAG”, the binding signal falls from 8420 fluorescence intensity (a.u.) to 8080 fluorescence intensity (a.u.).
